GLP-1R agonist – agonists of human GLP-1 receptor; P43220; HEK293 GLP-1R CRE-luciferase, luminescence, 4-6 h; cells express a hypersensitive GLP-1R form; Potency, µM (titrated, usually from 45.6 µM), usual class: activators; 0.007% of 380,000 active; AID 624172
GLP1R inv ag – GLP-1 receptor (human) inverse agonism. P43220. 1.6% of 410,000 active. HEK293 GLP-1R CRE-luciferase, luminescence, 24 h; GLP-1R form is constitutively active. Potency, µM (doses to about 38.3 µM), most hits filed as inhibitors. AID 624417; note: nearly all actives have a fitted effect of over 55% in size
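qHTS in 1536-well format: reporter HEK293 cells expressing constitutive GLP-1R activity in DMEM + 10% Nu serum, 24 hr with compounds at 37 deg C, luminescence read after 12 min with detection reagent.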
GLP1R cytotox – cytotoxicity in counter-screen for GLP-1R inverse agonists. Potency, µM (series often up to 38.3 µM), usual class: inhibitors. HEK293 cAMP-luciferase reporter cells, luminescence, 24 h. 0.13% of 410,000 active. AID 624418;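 note: loss of luciferase light is scored as toxicity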
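To flag toxic compounds, the library was rerun on cells for 24 hr at 37 deg C and 5% CO2. Viability-linked luminescence was captured 12 min after adding luciferase detection reagent.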
PTHR1 agonist – activates the human parathyroid hormone receptor PTHR1. AID 743266. Q03431. HEK293 GP2 PTHR1 cells, GloSensor cAMP luminescence, 1 h. Potency, µM (top dose mostly 115 µM), actives largely listed as activators. 0.075% of 410,000 active; note: nearly all actives have a fitted effect of over 55% in size
Target sequence (Q03431 whole entry, looked up): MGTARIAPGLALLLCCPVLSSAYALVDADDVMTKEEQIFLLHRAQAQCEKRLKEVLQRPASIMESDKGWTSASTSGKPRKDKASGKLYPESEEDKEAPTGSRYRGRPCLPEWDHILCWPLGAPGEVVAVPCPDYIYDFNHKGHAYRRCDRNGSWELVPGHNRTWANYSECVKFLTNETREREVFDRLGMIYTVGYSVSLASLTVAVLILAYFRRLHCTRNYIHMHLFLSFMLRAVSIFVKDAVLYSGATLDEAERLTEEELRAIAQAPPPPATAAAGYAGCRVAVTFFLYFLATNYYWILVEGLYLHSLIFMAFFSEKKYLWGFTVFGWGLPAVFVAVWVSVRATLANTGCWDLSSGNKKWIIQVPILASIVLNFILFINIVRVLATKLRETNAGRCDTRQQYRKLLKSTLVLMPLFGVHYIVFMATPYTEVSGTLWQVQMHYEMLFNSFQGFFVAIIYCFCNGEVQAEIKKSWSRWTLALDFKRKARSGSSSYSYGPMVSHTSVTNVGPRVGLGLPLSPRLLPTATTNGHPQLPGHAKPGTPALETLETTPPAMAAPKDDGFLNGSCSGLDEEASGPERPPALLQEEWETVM
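HEK-293-derived GP2 cells expressing PTHR1 and a GloSensor cAMP reporter, 3,000/well, plated overnight, given luciferin plus IBMX (each 0.5 mM as added) for 1 h at 37 °C, then compound for 1 h at 37 °C. Luminescence was read after 15 min at room temperature.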
Each line names hits and unclear results; the compound was inactive in the other large screens. The list is not random: actives were taken first. Their share in the collection is about 1.7%. Calls come from the whole dose curve; as a rule, active = well fitted curve in the direction sought with a large enough effect; inconclusive = small, poorly fitted or top-dose-only effect, or another doubt; inactive = no such curve, though single readings can be large; an effect the other way counts as inactive or inconclusive.

CCN(c1ccccc1)S(=O)(=O)c1ccc(C(=O)N(CCCN(C)C)c2nc3cc4c(cc3s2)OCO4)cc1	GLP1R inv ag 3.5µM, GLP1R cytotox inconclusive
C=C1NC(=O)c2cc(CN(C)c3ccc(C(=O)N[C@@H](CCC(=O)O)C(=O)O)s3)ccc2N1	none (no result: GLP1R inv ag, GLP1R cytotox, PTHR1 agonist)
COc1cc(NC(=O)CSc2cc(=O)n(C)c3ccccc23)cc(OC)c1OC	none (no result: GLP-1R agonist)
O=C(CSc1ccccc1)Nc1ccc(-c2nc3ccccc3[nH]2)cc1	GLP1R inv ag inconclusive
CNC(=S)N/N=C(\C)c1ccc(C)c(C)c1	GLP1R inv ag 3.55µM, GLP1R cytotox inconclusive
COc1ccccc1N(C(=O)CCl)c1cn(C(C)=O)c2ccccc12	GLP1R inv ag 3.2µM, GLP1R cytotox inconclusive
CC1CCCCN1C(=O)C1CCN(c2nc(-c3ccccc3)nc3c2CCC3)CC1 (centres undefined)	GLP1R inv ag 8.9µM, GLP1R cytotox inconclusive, PTHR1 agonist inconclusive
CCc1c(C)nc(SCc2nc(-c3ccccc3C)no2)[nH]c1=O	none (no result: GLP-1R agonist)
COc1ccc(OCC(=O)Nc2ccccc2N2CCN(C)CC2)cc1	GLP1R inv ag inconclusive
CN(CC(=O)Nc1ccccc1Cl)C(=O)c1ccc(Cl)c(S(=O)(=O)N2CCCCCC2)c1	GLP1R inv ag inconclusive
CCN(CC)CCNC(=O)c1ccc(NC(=O)c2ccc(Cl)c(S(=O)(=O)N3CCCCCC3)c2)cc1	GLP-1R agonist inconclusive, GLP1R inv ag 4µM, GLP1R cytotox inconclusive
CC(C)OCCCN(Cc1ccco1)C(=O)c1cc2c(s1)-c1ccccc1OC2	GLP1R inv ag inconclusive
CCOc1ccc(/C=N/NC(=O)Cc2csc(Nc3cccc(C(F)(F)F)c3)n2)c(OCC)c1	GLP1R inv ag inconclusive
CCC(=O)N1CCN(c2ccccc2NC(=O)COc2ccc(C(C)C)cc2)CC1	GLP1R inv ag 10µM
O=C(Nc1cccc(C(F)(F)F)c1)Nc1ccc2snnc2c1	GLP1R inv ag 11µM
O=S(=O)(c1ccc(OCC2CO2)cc1)c1ccc(OCC2CO2)cc1 (centres undefined)	GLP1R inv ag 10µM, GLP1R cytotox inconclusive
COCCn1c(C)cc(C(=O)COC(=O)c2cccc(O)c2)c1C	GLP1R inv ag 0.89µM
CC(C)(CC(=O)NCc1ccc(Cl)cc1Cl)CC1=NS(=O)(=O)c2ccccc2N1	GLP1R inv ag 8.9µM, GLP1R cytotox inconclusive
CCOc1ccc(-c2ccc(SC)nn2)cc1	GLP1R inv ag 2.2µM
NC(=O)c1ccccc1NC(=O)CN1CCN(Cc2ccccc2)CC1	none
Cc1ccccc1NC(=O)Nc1nnc(N2CCCCCC2)s1	none (no result: GLP-1R agonist)
O=C(c1ccc(CN2CCc3ccccc3C2)cc1)N1CCN(c2ccc(F)cc2)CC1	GLP1R inv ag 2µM
CC(C)CC(COCc1cccc(Cl)c1)N1CCN(C(=O)c2ccc(C(F)(F)F)cc2)CCC1=O (centres undefined)	GLP1R inv ag 10µM
Cc1ccc(OCC(=O)Nc2ccc3nc(SCC(=O)N4CCOCC4)sc3c2)cc1C	none (no result: GLP-1R agonist)
CC1C(=O)N(Cc2ccc([N+](=O)[O-])cc2)c2ccccc2N1C(=O)c1c(F)cccc1F (centres undefined)	GLP1R inv ag 10µM
COc1ccccc1N(Cc1ccccc1)S(=O)(=O)c1cccc(C(=O)Nc2ncccc2C)c1	GLP1R inv ag inconclusive
COc1cccc(NC(=O)CN(C)C(=O)c2ccc(Cl)c(S(=O)(=O)N3CCCCCC3)c2)c1	GLP1R inv ag 8.9µM
C(=C\c1ccccc1)/CSc1nnc(-c2ccccc2)n1Cc1ccco1	GLP1R inv ag 7.1µM
O=C(NCCN1C(=O)S/C(=C\c2ccccc2F)C1=O)C1=COCCO1	GLP1R inv ag 1µM
Cc1onc(-c2ccccc2Cl)c1C(=O)NCc1ccccc1F	none
COc1ccc(NC(=O)CCS(=O)(=O)c2ccccc2Cl)cc1S(=O)(=O)Nc1ccc(Cl)cc1	GLP1R inv ag 6.3µM
CC(Sc1nnc(CN2CCCC2)n1Cc1ccccc1)C(=O)Nc1ccc(F)cc1 (centres undefined)	GLP1R inv ag inconclusive
O=C(CSc1nnc(Cc2cccs2)n1-c1ccccc1)NC1CCCCC1	GLP1R inv ag 1.4µM
C[C@H]1[C@@H](OC(=O)CCC(=O)O)OC2OC3(C)CC[C@H]4[C@H](C)CC[C@@H]1[C@@]24OO3 (some centres undefined)	none (no result: GLP1R inv ag, GLP1R cytotox, PTHR1 agonist)
O=C(NC(=O)N1CCN(c2cccc(Cl)c2)CC1)c1ccc(Cl)cc1	GLP1R inv ag 3.2µM
COc1cc(CNC2CCCC2)cc(Cl)c1OCc1ccccc1Cl	GLP1R inv ag 8.9µM, GLP1R cytotox inconclusive
O=C1c2ccccc2-c2onc3c(N4CCN(CCO)CC4)cc(N4CCN(C(=O)c5ccco5)CC4)c1c23	GLP1R inv ag 11µM, GLP1R cytotox inconclusive
CN(CC(=O)N1CCOCC1)Cc1c(Cl)cccc1NC(=O)c1ccccc1	none (no result: GLP1R inv ag, GLP1R cytotox, PTHR1 agonist)
COC(=O)[C@H](C)N(Cc1ccc(Cl)c(Cl)c1)S(=O)(=O)CCNC1CCCC1	GLP1R inv ag 13µM
c1ccc(CCNc2ncnc3scc(C4COc5ccccc5O4)c23)cc1 (centres undefined)	GLP1R inv ag 7.9µM, GLP1R cytotox inconclusive, PTHR1 agonist inconclusive
CNc1ccccc1C(C)(C)c1cc(-c2ccco2)n[nH]1	GLP1R inv ag 7.9µM
COCCCNc1ccn2nc(-c3ccccc3)cc2n1	GLP1R inv ag 4µM
CCCN(C(=O)CCc1nc(-c2ccc(C)cc2)no1)c1ccc(OCC)cc1	GLP1R inv ag 11.2µM (no result: GLP-1R agonist)
Cc1cccc(CN2CCC(C(=O)Nc3cccc(-c4cscn4)c3)CC2)n1	none
CC(=O)Nc1ccc(S(=O)(=O)N2CCN(c3ccc(C)c(C)c3)CC2)cc1	none
CCN(CC)S(=O)(=O)c1cccc(NC(=O)Nc2cccc(C(F)(F)F)c2)c1	GLP1R inv ag 7.9µM, GLP1R cytotox inconclusive
CSCCC(NC(=O)[C@H](Cc1c[nH]c2ccccc12)NC(=O)CNC(=O)[C@H](CCSC)NC(=O)[C@H](Cc1ccc(OS(=O)(=O)O)cc1)NC(=O)[C@@H](N)CC(=O)O)C(=O)N[C@@H](CC(=O)O)C(=O)N[C@@H](Cc1ccccc1)C(N)=O (some centres undefined)	none (no result: GLP1R inv ag, GLP1R cytotox, PTHR1 agonist)
CCOC(=O)CC(NC(=O)CCc1c(C)nc2c(c1C)c(=O)n(C)c(=O)n2C)c1ccc(OCC)c(OC)c1 (centres undefined)	none
CC(C)[C@H](NC(=O)c1ccc([N+](=O)[O-])cc1Cl)C(=O)N1CCN(C/C=C/c2ccccc2)CC1	GLP1R inv ag 10µM
COc1ccccc1NS(=O)(=O)c1cc(NC(=O)CCC(=O)c2cccs2)ccc1Cl	GLP1R inv ag inconclusive
CC1Cn2c(C(=O)NCc3ccccc3Cl)cc3cccc(c32)S1 (centres undefined)	GLP1R inv ag 11µM (no result: GLP-1R agonist)
Fc1ccc(-c2nnc(NC3=NCCCCC3)o2)cc1	GLP1R inv ag 1µM
CCCCC1C(=O)NN(c2ccccc2)C1=O (centres undefined)	GLP1R inv ag 1.8µM
COc1cccc(C2C(C(=O)Nc3ccccc3)=C(C)Nc3nnnn32)c1OC (centres undefined)	none (no result: GLP-1R agonist)
COc1ccc(-c2cc3ccc(O)c(CN4CCC(C)CC4)c3oc2=O)cc1	none (no result: GLP-1R agonist)

Screening results (PubChem)
